Measured potencies and affinities stand elsewhere. Results filed as inconclusive are left out. Active and inactive are the calls of the source. No rule for the calls is given here.
molecular target: CAAX prenyl protease 1 (Saccharomyces cerevisiae (strain ATCC 204508 / S288c)) (UniProt P47154); test: yeast CAAX protease Ste24 inhibition – biochemical, S. cerevisiae, plate reader, cherry-pick, dose response (AID 488815); settings: series mostly up to 10 µM
Sequence (P47154 whole entry, looked up): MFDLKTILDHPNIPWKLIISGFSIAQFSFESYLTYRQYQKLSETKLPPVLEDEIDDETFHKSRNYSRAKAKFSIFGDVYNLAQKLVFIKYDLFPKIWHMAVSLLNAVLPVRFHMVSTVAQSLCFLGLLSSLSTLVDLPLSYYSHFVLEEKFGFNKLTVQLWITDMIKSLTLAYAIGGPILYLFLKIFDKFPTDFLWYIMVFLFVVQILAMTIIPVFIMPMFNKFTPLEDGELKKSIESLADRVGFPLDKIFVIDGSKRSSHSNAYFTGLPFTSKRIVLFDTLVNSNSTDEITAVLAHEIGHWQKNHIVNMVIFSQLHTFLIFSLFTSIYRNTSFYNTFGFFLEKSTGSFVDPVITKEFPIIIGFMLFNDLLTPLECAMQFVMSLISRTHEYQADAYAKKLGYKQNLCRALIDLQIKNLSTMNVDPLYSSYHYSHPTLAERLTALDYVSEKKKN

outcome, inactive:
c1ccc(CNc2nc(N3CCN(Cc4ccccc4)CC3)nc3ccccc23)cc1
CC(C)c1cccc(OCC(=O)Nc2ccc(S(=O)(=O)Nc3ccccn3)cc2)c1
COC(C/C=C/[C@H](O)[C@@H](C)OCc1ccccc1)OC
Cc1cc(-c2ccccc2)n2nc(C)c(C#N)c2n1
Cc1cc(C)n(Cc2ccc(NC(=O)c3ccc(COc4ccccc4Br)cc3)cc2)n1
O=C(c1cnc(Cl)c(Cl)c1)N1CCC(Cc2ccccc2)CC1
O=C(O)CCc1nc2cc(C(F)(F)F)ccc2n(Cc2ccccc2)c1=O
COc1ccc(C)cc1NC(=O)CN1C(=O)COc2ccc(S(=O)(=O)N3CCOCC3)cc21
Clc1cccc(CN2CCc3c([nH]c4ccccc34)C2)c1Cl
COC(C/C=C/[C@@H](O)[C@H](C)OCc1ccccc1)OC
COc1cc2ccccc2cc1C(=O)N(CCN(C)C)c1nc2ccc(C)cc2s1
C/C(CC1(O)C(=O)Nc2ccccc21)=N\O (stereo not given)
CC1(c2ccc(OCC#N)cc2)C=C(c2ccc(OCC#N)cc2)n2nc(C(F)(F)F)nc2N1 (stereo not given)
CCn1nc(C)cc1C(=O)NC1CC(C)(C)Cc2c1cnn2-c1cccc(F)c1 (stereo not given)
COC(C[C@@H]1O[C@@H]1C(=O)[C@@H](C)OCc1ccccc1)OC
COc1ccc2[nH]c(C(=O)NCCCn3ccnc3)cc2c1
Cc1cccc(NC(=O)c2cc(S(=O)(=O)N3CCCCC3)c[nH]2)c1C
CCN1CCN(CC(O)COc2ccc3c(C)cc(=O)oc3c2)CC1 (stereo not given)
Cc1ccc(C(=O)N2N=C(c3ccccc3O)CC2c2ccccc2)cc1 (stereo not given)
Cc1ccccc1NS(=O)(=O)c1ccc(C(=O)NCC(c2ccccc2)N(C)C)cc1 (stereo not given)
CN1CCN(C(=S)NC(=O)c2ccccc2Cl)CC1
CC(C)N1CCN(S(=O)(=O)c2ccc3ccccc3c2)CC1
COc1ccc(C(CNC(=O)COc2cc(C)c(Cl)c(C)c2)N2CCCCC2)cc1 (stereo not given)
Cc1ccc(NS(=O)(=O)c2ccc(NC(=O)N3CCCCC3)cc2)cc1
CC(=O)N1c2ccc([N+](=O)[O-])cc2NC(=O)CC1C (stereo not given)
Cc1cc2cc(C(=O)N3CCc4c([nH]c5ccccc45)C3c3ccccn3)ccc2o1 (stereo not given)
O=C(Nc1ccc2c(c1)CCC2)c1ccccc1Br
CCCCNC(=S)N=Nc1c(O)n(Cc2ccccc2)c2ccccc12
C#CCNC(=O)C1=C[C@@H](C2CCCCC2)C[C@@H](OCc2ccc(CO)cc2)O1
Cc1ccc(/C=N/NC(=O)c2nnn(-c3nonc3N)c2C(C)C)o1
CCN(Cc1ccccc1)S(=O)(=O)c1ccc(C(=O)N(CCCN(C)C)c2nc3c(C)c(C)ccc3s2)cc1
O=C(C(Cc1ccccc1)N1C(=O)c2ccccc2C1=O)N1c2ccccc2CCc2ccccc21 (stereo not given)
CC1=NN(c2ccccc2)C(=O)/C1=C\c1ccc(Br)s1
COc1cccc(C(=O)Nc2nnc(SCC(=O)NC3CCCC3)s2)c1
CN(C(=O)COC(=O)c1cn(-c2ccccc2)nc1-c1ccccc1)C1CCS(=O)(=O)C1 (stereo not given)
COc1cccc(-c2cc(C(F)(F)F)n3ncc(S(=O)(=O)c4ccccc4)c3n2)c1
O=C1CN(C(=O)NCC(=O)N2CCCC2)c2ccccc2N1
CC(C)(C)C(=O)C[n+]1ccc(C(N)=O)cc1
COc1cc(-c2nc3ccccn3c2/N=C/c2cc(OC)c(OC)c(OC)c2)ccc1O
CC(/C=N\NC(=O)CN1CCN(S(=O)(=O)c2ccc(C)cc2)CC1)=C\c1ccccc1
